Measured values: ChEMBL document CHEMBL3988442, “University of Dundee, Small-Polar-MMV Screening Library” (2021)
In all, about 69,000 compounds went through this assay and about 1,000 (1.4%) showed an effect of 50% or more. Many of the other results were omitted from the sample, so strong results are more common in it than they were.

System: Leishmania donovani
Experiment: Leishmania intramacrophage assay
Type: functional, organism-based
Set-up: scale not given: in the data most compounds retested in dose-response had high values

CCc1ccc(C(=O)N2CCCC2c2c(C)nn(C)c2OC)o1 (centres undefined)
Percent Effect (30.3 µM, […]): 16.94%

O=C(c1ccccn1)N1C[C@@H]2CC[C@H](C1)N(C(=O)Cc1cccs1)C2
Percent Effect (30.3 µM, […]): -16.24%

COc1ccc(-c2ccnc3nc(N4CCCCC4)[nH]c(=O)c23)cc1
Percent Effect (30.3 µM, […]): 8.173%

COc1ccccc1-c1ccnc2nc(N3CCCCC3)[nH]c(=O)c12
Percent Effect (30.3 µM, […]): 64.29%

COc1ccc(-c2ccnc3nc(N4CCCC4)[nH]c(=O)c23)cc1OC
Percent Effect (30.3 µM, […]): 26.43%

CCCN1CCCC1Cn1nc(C)cc1C (centres undefined)
Percent Effect (30 µM): 21.44%

O=S(=O)(c1ccccc1Br)N1CCC2(CC1)OCCS2
Percent Effect (30.3 µM, […]): -12.48%

CCCN1CCN(CC(O)c2ccc(OC(F)(F)F)cc2)CC1 (centres undefined)
Percent Effect (30.3 µM, […]): 27.81%

OCCN1CCN(CC(O)c2ccc(OC(F)(F)F)cc2)CC1 (centres undefined)
Percent Effect (30.3 µM, […]): 19.69%

COCCN1CCN(CC(O)c2ccc(OC(F)(F)F)cc2)CC1 (centres undefined)
Percent Effect (30.3 µM, […]): 52.28%

Cc1nc(CCN(C)C(=O)CN2CCCCCC2)no1
Percent Effect (30.3 µM, […]): 28.54%

CC(C)(C)NC(=O)NC(=O)CNc1c(F)cccc1N1CCCC1
Percent Effect (30.3 µM, […]): 14.38%

Cn1nc2c(cc1=O)CN(c1ncnc3ccsc13)CC2
Percent Effect (30.3 µM, […]): 15.92%

CCn1nc2c(cc1=O)CN(c1ncnc3ccsc13)CC2
Percent Effect (30.3 µM, […]): 42.12%

CCCn1nc2c(cc1=O)CN(c1ncnc3ccsc13)CC2
Percent Effect (30.3 µM, […]): 56.14%

Cc1nc([C@@H]2C[C@@H]3CCN(C(=O)c4ccnnc4)C[C@H]3O2)sc1C
Percent Effect (30 µM, 30.03 µM): 6.612%

CCN1C[C@H]2CCN(C(=O)NC3CCCC3)CC[C@H]2S1(=O)=O
Percent Effect (30 µM, 30.03 µM): -4.578%

CNC(=O)C1Cn2ccnc2C2(CCN(Cc3cccc(C)n3)CC2)O1.O=C(O)C(F)(F)F (centres undefined)
Percent Effect (30 µM, 30.03 µM): -9.841%

NCC1CCCN(c2nc(-c3ccccc3)nc3c2CCNCC3)C1 (centres undefined)
Percent Effect (30.3 µM, […]): 17.41%

N#CC1CCCN(c2nc(-c3ccccc3)nc3c2CCNCC3)C1 (centres undefined)
Percent Effect (30 µM, 30.03 µM): 83.36%

NCC1CN(c2nc(-c3ccccc3)nc3c2CCNCC3)CCO1 (centres undefined)
Percent Effect (30 µM, 30.03 µM): 6.18%

CCOCCCNC(=O)c1cc(Br)c2c(c1)OCCO2
Percent Effect (30.3 µM, […]): 32.12%

CCC(C)(C)NC(=O)Cn1nc(C)nc1-c1ccccc1
Percent Effect (30.3 µM, […]): -5.337%

CC1(C)CNC(=O)c2nc(CCN3CCC(O)CC3)[nH]c2C1
Percent Effect (30.3 µM, […]): -12%

O=C1[C@@H]2CN(Cc3cc4ccccc4o3)C[C@]2(C(=O)O)CN1CC1CC1
Percent Effect (30.3 µM, […]): 10.9%

CSCC[C@H](NC(C)=O)c1nc(CCc2ccccc2)n[nH]1
Percent Effect (30.3 µM, […]): 10.23%

NC(=O)c1ccccc1NC(=O)CCN1CCN(CCO)CC1
Percent Effect (30.3 µM, […]): 10.76%

O=C(c1cocn1)N1CCC[C@]2(C[C@@H](OCC3CC3)CO2)C1
Percent Effect (30.3 µM, […]): 14.29%

CN(C)c1ccnc(N2CCC(NCCOc3ccccc3)CC2)n1
Percent Effect (30.3 µM, […]): 79.37%

Cc1nc(CN(C)C)cc(N2CCCC(COc3ccc(F)cc3)C2)n1 (centres undefined)
Percent Effect (30.3 µM, […]): -8.427%

Cc1noc([C@H]2C[C@@H]3CCN(C(=O)C4CCOCC4)C[C@H]3O2)n1
Percent Effect (30 µM, 30.03 µM): -8.466%

Cc1cc2nc(C(C)C)cc(N3CCC(N(C)C)C3)n2n1 (centres undefined)
Percent Effect (30.3 µM, […]): 15.59%

COCCn1cc(C(=O)N2CCCC2c2ccncc2)c2ccccc21 (centres undefined)
Percent Effect (30.3 µM, […]): -8.376%

COCC(=O)N1CC(c2ccnc(Nc3cc(C(F)(F)F)ccn3)n2)C1
Percent Effect (30.3 µM, […]): 23.24%

COC(=O)CCc1c(C)nn(-c2nc(C)cc(=O)[nH]2)c1C
Percent Effect (30 µM, 30.03 µM): -18.05%

Cc1cc(N2CCC(NCCOc3ccccc3)CC2)nc(C)n1
Percent Effect (30.3 µM, […]): 53.39%

CCOC(=O)c1ccccc1NC(=O)CN(C)Cc1ccccc1Cl.O=C(O)C(=O)O
Percent Effect (30.3 µM, […]): 23.74%

CCCc1noc(C2CCN(S(=O)(=O)c3cccs3)CC2)n1
Percent Effect (30.3 µM, […]): 12.47%

COc1ccc(CN2CC[C@@H](O)[C@@H]2Cc2ccccc2)cc1.O=C(O)C(F)(F)F
Percent Effect (30 µM, 30.03 µM): -18.25%

CCN(c1ccc(C(=O)NCCCN2CCOCC2)cc1)S(=O)(=O)CC
Percent Effect (30 µM, 30.03 µM): 0.6611%

CC(NC(=O)c1ccnn1C)c1ccc(OCC2CC2)c(F)c1 (centres undefined)
Percent Effect (30.3 µM, […]): 27.82%

COc1cccc(Nc2nc(-c3ccncc3)nc3c2CNCC3)c1.Cl
Percent Effect (30.3 µM, […]): 63.42%

COc1ccc(F)cc1C(C(=O)O)N1CCCN(C2CCCC2)CC1 (centres undefined)
Percent Effect (30.3 µM, […]): 27.32%

O=C1CCC(=O)N1CCN1CCC(=Cc2ccccc2)CC1
Percent Effect (30.3 µM, […]): 5.63%

Cc1ccoc1C(=O)NCCS(=O)(=O)N1CCSCC1
Percent Effect (30.3 µM, […]): 62.05%

CCOc1cc(-c2cc(=O)n3c(n2)CCCCC3)ccc1O
Percent Effect (30.3 µM, […]): -28.99%

COC1COC2(CCN(C(=O)c3cocn3)CC2)C1 (centres undefined)
Percent Effect (30.3 µM, […]): -1.503%

c1ccc(OCCNC2CCN(c3ncccn3)CC2)cc1
Percent Effect (30.3 µM, […]): 4.504%

O=C(O)C(F)(F)F.O=C(O)C(F)(F)F.O=C(c1cccnc1)N1CCC[C@]2(C[C@H](Oc3ncccc3F)CO2)C1
Percent Effect (30.3 µM, […]): 55.01%
